Measurements taken from publication PMC7862700, “An all-to-all approach to the identification of sequence-specific readers for epigenetic DNA modifications on cytosine”.

Columns and labels:
Test in all cases: DAPPL (digital affinity profiling via proximity ligation, sequencing); 10 mM Tris-HCl pH 7.5, 50 mM NaCl, 1 mM DTT, 4% glycerol, room temperature, 30 min; GST-TFs on glutathione beads, 16-mer random dsDNA library, 0.1% formaldehyde crosslink after washing; high values mean tight binding
FLI1 = biological target: T1, FLI1 (Homo sapiens, UniProt Q01543 1-452); conditions: protein: recombinant; tags: N-terminal GST; dsDNA, one strand shown
T1 sequence: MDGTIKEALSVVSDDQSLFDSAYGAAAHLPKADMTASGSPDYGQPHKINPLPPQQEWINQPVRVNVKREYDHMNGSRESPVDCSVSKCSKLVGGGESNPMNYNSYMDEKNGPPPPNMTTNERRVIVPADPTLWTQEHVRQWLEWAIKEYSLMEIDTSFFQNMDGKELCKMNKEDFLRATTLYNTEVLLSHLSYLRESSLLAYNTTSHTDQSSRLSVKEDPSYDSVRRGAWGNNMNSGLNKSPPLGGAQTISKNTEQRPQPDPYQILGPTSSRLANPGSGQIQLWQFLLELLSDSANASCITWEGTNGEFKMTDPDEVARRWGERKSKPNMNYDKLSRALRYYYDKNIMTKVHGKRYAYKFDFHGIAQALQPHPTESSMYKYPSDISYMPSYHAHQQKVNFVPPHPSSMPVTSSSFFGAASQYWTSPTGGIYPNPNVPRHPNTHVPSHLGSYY
Procedure, shortened: (§1)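 Human transcription factors were made in yeast as GST fusions, captured on glutathione beads and barcoded with DNA. With a tag-only sample included, the pool was incubated with 200 nmole of a random double-stranded 16-mer DNA library in Tris/NaCl/DTT/glycerol buffer at room temperature for 30 min, then crosslinked with 0.1% formaldehyde after washing, ligated by proximity, amplified and sequenced. For binding signal, each hexamer's read frequency for a factor is divided by its frequency for the tag-only sample.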

ELK1 = biological target: T2, ELK1 (Homo sapiens, UniProt P19419 1-428); conditions: protein: recombinant; tags: N-terminal GST; dsDNA, one strand shown
T2 sequence: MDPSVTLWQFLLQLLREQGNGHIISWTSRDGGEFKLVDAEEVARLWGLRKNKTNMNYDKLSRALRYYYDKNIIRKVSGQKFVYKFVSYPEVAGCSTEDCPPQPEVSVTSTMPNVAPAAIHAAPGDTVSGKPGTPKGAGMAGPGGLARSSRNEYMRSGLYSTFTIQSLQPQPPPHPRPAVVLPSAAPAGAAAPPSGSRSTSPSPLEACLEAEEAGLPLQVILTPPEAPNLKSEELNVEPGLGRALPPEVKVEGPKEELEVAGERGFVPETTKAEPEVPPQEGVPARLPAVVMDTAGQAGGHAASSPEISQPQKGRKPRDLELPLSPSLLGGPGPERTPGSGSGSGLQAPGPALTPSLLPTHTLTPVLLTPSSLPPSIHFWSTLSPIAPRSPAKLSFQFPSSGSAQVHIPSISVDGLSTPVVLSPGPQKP
Procedure, shortened: as §1

GABPA = biological target: T3, GABPA (Homo sapiens, UniProt Q06546 1-454); conditions: protein: recombinant; tags: N-terminal GST; dsDNA, one strand shown
T3 sequence: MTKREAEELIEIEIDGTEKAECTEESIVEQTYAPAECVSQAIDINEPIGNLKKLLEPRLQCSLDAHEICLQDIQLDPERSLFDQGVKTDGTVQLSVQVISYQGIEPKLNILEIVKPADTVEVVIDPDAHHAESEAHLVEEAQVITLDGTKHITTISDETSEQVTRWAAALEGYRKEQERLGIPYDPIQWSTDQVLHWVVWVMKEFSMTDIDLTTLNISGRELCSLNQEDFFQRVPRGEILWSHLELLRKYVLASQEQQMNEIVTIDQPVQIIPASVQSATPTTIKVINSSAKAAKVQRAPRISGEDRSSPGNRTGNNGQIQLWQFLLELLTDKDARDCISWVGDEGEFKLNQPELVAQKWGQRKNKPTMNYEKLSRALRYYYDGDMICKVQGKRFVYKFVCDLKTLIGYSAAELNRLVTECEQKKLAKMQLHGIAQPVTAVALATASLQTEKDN
Procedure, shortened: as §1

ERG = biological target: T4, ERG (Homo sapiens, UniProt P11308 1-479); conditions: protein: recombinant; tags: N-terminal GST; dsDNA, one strand shown
T4 sequence: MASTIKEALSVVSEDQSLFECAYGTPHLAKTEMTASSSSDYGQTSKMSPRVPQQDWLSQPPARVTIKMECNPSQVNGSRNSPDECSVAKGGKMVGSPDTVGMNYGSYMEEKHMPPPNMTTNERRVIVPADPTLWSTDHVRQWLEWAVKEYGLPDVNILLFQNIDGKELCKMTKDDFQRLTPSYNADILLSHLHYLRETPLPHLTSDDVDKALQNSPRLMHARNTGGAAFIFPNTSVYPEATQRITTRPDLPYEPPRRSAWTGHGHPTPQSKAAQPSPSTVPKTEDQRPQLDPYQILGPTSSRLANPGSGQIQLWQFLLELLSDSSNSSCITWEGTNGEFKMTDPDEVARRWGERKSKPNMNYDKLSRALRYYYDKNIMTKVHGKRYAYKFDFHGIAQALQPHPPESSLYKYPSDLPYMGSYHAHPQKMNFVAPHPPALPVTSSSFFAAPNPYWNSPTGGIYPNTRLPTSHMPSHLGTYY
Procedure, shortened: as §1

ELF1 = ELF1 (Homo sapiens, UniProt P32519 1-619); conditions: protein: recombinant; tags: N-terminal GST; dsDNA, one strand shown
Procedure, shortened: as §1

EHF = biological target: T5, EHF (Homo sapiens, UniProt Q9NZC4 1-300); conditions: protein: recombinant; tags: N-terminal GST; dsDNA, one strand shown
T5 sequence: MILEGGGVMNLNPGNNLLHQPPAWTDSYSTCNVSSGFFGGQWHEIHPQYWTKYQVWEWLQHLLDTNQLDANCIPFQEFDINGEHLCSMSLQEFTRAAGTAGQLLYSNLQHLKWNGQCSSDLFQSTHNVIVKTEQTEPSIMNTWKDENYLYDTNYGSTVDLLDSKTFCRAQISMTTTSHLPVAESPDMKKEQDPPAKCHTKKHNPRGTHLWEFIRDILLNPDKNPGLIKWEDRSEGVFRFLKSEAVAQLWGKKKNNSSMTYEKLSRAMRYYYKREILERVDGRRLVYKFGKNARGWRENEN
Procedure, shortened: as §1

SPI1 = SPI1 (Homo sapiens, UniProt P17947 1-270); conditions: protein: recombinant; tags: N-terminal GST; dsDNA, one strand shown
Procedure, shortened: as §1

SPIB = SPIB (Homo sapiens, UniProt Q01892 1-262); conditions: protein: recombinant; tags: N-terminal GST; dsDNA, one strand shown
Procedure, shortened: as §1

ELK3 = biological target: T6, ELK3 (Homo sapiens, UniProt P41970 1-407); conditions: protein: recombinant; tags: N-terminal GST; dsDNA, one strand shown
T6 sequence: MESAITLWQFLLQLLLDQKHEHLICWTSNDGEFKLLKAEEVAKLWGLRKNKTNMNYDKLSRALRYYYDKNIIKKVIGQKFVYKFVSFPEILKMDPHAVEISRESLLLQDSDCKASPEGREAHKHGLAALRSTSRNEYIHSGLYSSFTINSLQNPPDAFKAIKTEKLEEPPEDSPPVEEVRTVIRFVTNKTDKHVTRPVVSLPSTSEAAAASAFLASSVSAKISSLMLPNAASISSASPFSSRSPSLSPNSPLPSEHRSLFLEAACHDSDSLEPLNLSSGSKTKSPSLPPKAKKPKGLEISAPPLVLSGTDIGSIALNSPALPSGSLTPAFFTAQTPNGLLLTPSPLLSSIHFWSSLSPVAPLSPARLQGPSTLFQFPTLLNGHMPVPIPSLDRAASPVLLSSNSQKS
Procedure, shortened: as §1

FEV = biological target: T7, FEV (Homo sapiens, UniProt Q99581 1-238); conditions: protein: recombinant; tags: N-terminal GST; dsDNA, one strand shown
T7 sequence: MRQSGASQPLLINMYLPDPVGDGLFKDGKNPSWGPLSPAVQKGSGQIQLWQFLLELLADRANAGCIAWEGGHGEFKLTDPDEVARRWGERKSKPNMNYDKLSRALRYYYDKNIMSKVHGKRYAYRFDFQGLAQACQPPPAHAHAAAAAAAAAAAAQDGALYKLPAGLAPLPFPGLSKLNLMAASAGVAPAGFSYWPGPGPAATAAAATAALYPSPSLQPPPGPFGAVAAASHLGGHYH
Procedure, shortened: as §1

ETV5 = ETV5 (Homo sapiens, UniProt P41161 1-510); conditions: protein: recombinant; tags: N-terminal GST; dsDNA, one strand shown
Procedure, shortened: as §1

HSF1 = HSF1 (Homo sapiens, UniProt Q00613 1-529); conditions: protein: recombinant; tags: N-terminal GST; chain copies: 3; dsDNA, one strand shown
Procedure, shortened: as §1

SPIC = biological target: T8, SPIC (Homo sapiens, UniProt Q8N5J4 1-248); conditions: protein: recombinant; tags: N-terminal GST; dsDNA, one strand shown
T8 sequence: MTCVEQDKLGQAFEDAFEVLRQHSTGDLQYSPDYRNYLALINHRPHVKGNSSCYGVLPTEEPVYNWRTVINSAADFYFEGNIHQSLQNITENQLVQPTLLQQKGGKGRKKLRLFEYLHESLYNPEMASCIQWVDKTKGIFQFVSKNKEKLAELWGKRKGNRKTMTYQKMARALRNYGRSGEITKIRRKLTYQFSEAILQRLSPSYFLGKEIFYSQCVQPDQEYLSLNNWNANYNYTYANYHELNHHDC
Procedure, shortened: as §1

ELF4 = ELF4 (Homo sapiens, UniProt Q99607 1-663); conditions: protein: recombinant; tags: N-terminal GST; dsDNA, one strand shown
Procedure, shortened: as §1

ELK4 = biological target: T9, ELK4 (Homo sapiens, UniProt P28324-2 1-405); conditions: protein: recombinant; tags: N-terminal GST; dsDNA, one strand shown
T9 sequence: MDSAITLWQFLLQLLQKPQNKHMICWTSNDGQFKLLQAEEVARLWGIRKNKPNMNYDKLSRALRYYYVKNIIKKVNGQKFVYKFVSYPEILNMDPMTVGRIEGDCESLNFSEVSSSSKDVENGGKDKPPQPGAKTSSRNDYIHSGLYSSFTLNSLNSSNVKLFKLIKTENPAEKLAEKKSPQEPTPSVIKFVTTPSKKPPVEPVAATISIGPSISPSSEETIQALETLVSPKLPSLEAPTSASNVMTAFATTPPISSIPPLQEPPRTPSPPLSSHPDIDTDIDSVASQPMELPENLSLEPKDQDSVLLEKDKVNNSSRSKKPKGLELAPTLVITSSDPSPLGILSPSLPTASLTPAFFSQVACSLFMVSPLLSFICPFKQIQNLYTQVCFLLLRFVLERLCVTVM
Procedure, shortened: as §1

ETV2 = biological target: T10, ETV2 (Homo sapiens, UniProt O00321 1-342); conditions: protein: recombinant; tags: N-terminal GST; dsDNA, one strand shown
T10 sequence: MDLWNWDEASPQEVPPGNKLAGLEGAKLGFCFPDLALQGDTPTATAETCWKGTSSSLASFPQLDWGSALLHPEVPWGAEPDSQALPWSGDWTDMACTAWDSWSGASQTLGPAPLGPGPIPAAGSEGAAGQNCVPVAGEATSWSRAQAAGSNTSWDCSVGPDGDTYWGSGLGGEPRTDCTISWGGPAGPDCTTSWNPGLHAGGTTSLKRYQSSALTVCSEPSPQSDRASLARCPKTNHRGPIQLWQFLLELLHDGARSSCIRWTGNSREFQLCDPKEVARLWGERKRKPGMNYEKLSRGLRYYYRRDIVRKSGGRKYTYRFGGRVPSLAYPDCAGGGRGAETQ
Procedure, shortened: as §1

ELF3 = biological target: T11, ELF3 (Homo sapiens, UniProt P78545 1-371); conditions: protein: recombinant; tags: N-terminal GST; dsDNA, one strand shown
T11 sequence: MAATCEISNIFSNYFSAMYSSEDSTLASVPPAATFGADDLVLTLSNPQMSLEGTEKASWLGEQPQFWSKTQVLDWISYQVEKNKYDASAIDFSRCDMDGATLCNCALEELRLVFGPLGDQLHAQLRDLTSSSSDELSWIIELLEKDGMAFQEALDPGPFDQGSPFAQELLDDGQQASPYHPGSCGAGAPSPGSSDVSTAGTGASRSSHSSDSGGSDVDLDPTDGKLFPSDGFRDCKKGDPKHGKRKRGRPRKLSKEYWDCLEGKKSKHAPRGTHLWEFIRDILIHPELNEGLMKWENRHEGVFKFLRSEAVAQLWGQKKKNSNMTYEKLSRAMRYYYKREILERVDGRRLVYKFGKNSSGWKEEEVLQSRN
Procedure, shortened: as §1

CRX = CRX (Homo sapiens, UniProt O43186 1-299); conditions: protein: recombinant; tags: N-terminal GST; dsDNA, one strand shown
Procedure, shortened: as §1

ETV1 = ETV1 (Homo sapiens, UniProt P50549 1-477); conditions: protein: recombinant; tags: N-terminal GST; dsDNA, one strand shown
Procedure, shortened: as §1

Sequence of CRX (O43186 whole entry): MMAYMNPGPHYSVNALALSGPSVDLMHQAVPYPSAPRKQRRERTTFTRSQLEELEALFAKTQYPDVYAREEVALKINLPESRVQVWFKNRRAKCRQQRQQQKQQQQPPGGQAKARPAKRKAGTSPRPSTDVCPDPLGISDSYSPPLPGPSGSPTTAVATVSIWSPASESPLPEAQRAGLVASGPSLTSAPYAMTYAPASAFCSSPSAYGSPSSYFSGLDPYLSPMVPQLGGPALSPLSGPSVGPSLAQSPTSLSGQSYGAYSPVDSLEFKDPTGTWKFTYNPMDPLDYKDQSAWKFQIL
Sequence of ELF1 (P32519 whole entry): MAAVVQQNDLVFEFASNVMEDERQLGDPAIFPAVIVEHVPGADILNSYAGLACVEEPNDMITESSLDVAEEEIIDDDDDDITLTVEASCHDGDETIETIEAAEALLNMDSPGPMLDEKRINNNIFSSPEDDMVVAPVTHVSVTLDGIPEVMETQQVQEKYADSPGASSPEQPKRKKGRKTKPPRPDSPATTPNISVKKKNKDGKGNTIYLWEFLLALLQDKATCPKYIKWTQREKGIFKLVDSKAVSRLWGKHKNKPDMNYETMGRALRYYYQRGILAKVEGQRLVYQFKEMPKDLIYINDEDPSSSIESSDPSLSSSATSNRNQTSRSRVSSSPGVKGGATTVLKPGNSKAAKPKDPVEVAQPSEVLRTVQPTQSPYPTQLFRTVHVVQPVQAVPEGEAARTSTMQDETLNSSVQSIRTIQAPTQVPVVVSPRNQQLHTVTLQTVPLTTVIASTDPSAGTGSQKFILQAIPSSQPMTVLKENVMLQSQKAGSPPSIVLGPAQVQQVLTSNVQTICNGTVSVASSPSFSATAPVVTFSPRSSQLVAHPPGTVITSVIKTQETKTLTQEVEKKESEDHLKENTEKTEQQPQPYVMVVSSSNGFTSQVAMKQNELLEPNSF
Sequence of ETV5 (P41161 whole entry): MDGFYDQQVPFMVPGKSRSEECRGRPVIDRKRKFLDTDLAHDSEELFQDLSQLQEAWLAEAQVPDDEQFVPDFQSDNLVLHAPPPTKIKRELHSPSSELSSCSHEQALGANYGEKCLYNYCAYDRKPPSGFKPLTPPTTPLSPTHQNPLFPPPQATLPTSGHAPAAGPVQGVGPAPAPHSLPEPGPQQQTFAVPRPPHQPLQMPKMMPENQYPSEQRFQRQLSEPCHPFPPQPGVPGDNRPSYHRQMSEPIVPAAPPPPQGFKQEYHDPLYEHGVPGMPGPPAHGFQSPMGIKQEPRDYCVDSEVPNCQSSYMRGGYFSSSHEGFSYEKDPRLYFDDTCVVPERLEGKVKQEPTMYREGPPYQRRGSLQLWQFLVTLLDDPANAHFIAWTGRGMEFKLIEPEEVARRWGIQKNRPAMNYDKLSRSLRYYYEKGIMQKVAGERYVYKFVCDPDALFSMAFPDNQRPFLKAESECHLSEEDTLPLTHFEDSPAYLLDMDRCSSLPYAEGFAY
Sequence of SPIB (Q01892 whole entry): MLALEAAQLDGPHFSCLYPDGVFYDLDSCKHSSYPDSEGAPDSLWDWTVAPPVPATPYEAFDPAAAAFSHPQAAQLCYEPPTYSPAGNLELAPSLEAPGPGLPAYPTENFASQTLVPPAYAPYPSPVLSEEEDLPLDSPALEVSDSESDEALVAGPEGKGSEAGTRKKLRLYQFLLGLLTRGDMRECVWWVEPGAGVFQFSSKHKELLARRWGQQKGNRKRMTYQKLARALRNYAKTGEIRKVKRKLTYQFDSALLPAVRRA
Sequence of ETV1 (P50549 whole entry): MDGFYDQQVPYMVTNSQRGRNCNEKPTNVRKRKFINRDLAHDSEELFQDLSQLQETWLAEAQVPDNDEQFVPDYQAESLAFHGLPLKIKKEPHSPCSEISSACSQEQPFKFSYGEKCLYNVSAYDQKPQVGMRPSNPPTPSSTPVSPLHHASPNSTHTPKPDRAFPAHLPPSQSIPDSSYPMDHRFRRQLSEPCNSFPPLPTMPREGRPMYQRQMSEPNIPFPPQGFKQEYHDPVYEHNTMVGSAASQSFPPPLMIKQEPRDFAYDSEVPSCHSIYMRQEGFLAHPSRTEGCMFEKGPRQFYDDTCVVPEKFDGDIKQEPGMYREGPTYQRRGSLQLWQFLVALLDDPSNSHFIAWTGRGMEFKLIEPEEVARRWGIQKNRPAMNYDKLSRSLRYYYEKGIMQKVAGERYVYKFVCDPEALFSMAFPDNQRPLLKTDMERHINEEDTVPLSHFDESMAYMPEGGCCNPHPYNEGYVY
Sequence of ELF4 (Q99607 whole entry): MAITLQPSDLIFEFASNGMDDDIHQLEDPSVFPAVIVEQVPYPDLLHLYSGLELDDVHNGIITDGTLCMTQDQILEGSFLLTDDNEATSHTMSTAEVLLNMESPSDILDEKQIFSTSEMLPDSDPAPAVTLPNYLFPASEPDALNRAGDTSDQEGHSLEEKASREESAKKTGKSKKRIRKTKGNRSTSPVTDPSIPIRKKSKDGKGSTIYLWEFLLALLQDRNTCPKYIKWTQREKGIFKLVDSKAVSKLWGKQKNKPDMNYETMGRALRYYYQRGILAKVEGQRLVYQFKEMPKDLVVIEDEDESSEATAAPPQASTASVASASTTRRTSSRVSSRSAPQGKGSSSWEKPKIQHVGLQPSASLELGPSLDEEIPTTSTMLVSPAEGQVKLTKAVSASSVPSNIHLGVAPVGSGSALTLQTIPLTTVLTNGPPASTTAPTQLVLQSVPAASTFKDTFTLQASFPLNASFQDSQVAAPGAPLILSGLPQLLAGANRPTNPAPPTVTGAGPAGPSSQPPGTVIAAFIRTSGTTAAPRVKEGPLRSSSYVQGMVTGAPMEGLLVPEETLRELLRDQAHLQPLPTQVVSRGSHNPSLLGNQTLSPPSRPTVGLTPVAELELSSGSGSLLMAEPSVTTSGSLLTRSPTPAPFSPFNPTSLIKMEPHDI
Sequence of HSF1 (Q00613 whole entry): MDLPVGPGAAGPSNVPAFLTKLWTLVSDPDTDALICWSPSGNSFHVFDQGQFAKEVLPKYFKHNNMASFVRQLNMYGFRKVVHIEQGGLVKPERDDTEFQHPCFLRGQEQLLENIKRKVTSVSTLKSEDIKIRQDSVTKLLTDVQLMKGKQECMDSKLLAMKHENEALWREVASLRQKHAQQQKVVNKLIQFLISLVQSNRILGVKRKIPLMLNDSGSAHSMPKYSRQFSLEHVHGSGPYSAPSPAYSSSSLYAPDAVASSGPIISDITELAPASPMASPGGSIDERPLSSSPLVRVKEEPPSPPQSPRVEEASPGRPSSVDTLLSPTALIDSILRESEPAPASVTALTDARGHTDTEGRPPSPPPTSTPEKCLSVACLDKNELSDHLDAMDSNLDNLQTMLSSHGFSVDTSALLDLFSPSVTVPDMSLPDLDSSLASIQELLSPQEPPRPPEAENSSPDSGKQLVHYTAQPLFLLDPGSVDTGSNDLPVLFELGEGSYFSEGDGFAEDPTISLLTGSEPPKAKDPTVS

Question: TCTCAT was tested. Which binding signal (FLI1) did it give?
Answer: 1.3 fold enrichment (6-mer frequency, TF over GST control)

Question: What about the binding signal (ELK1) of the same sequence?
Answer: 1.36 fold enrichment (6-mer frequency, TF over GST control)

Question: And the binding signal (GABPA)?
Answer: 1.34 fold enrichment (6-mer frequency, TF over GST control)

Question: And the binding signal (ERG)?
Answer: 1.2 fold enrichment (6-mer frequency, TF over GST control)

Question: What about the binding signal (ELF1) of the same sequence?
Answer: 1.36 fold enrichment (6-mer frequency, TF over GST control)

Question: And the binding signal (EHF)?
Answer: 1.31 fold enrichment (6-mer frequency, TF over GST control)

Question: What about the binding signal (SPI1) of the same sequence?
Answer: 1.37 fold enrichment (6-mer frequency, TF over GST control)

Question: What about the binding signal (SPIB) of the same sequence?
Answer: 1.33 fold enrichment (6-mer frequency, TF over GST control)

Question: And the binding signal (ELK3)?
Answer: 1.29 fold enrichment (6-mer frequency, TF over GST control)

Question: And the binding signal (FEV)?
Answer: 1.27 fold enrichment (6-mer frequency, TF over GST control)

Question: What about the binding signal (ETV5) of the same sequence?
Answer: 1.39 fold enrichment (6-mer frequency, TF over GST control)

Question: And the binding signal (HSF1)?
Answer: 1.29 fold enrichment (6-mer frequency, TF over GST control)

Question: What about the binding signal (SPIC) of the same sequence?
Answer: 1.46 fold enrichment (6-mer frequency, TF over GST control)

Question: What about the binding signal (ELF4) of the same sequence?
Answer: 1.25 fold enrichment (6-mer frequency, TF over GST control)

Question: What about the binding signal (ELK4) of the same sequence?
Answer: 1.37 fold enrichment (6-mer frequency, TF over GST control)

Question: And the binding signal (ETV2)?
Answer: 1.46 fold enrichment (6-mer frequency, TF over GST control)

Question: What about the binding signal (ELF3) of the same sequence?
Answer: 1.32 fold enrichment (6-mer frequency, TF over GST control)

Question: And the binding signal (CRX)?
Answer: 1.36 fold enrichment (6-mer frequency, TF over GST control)

Question: And the binding signal (ETV1)?
Answer: 1.38 fold enrichment (6-mer frequency, TF over GST control)
